# Measurements reported in PubChem BioAssay (NCI).
# The panel holds about 83,000 compounds, 20% with a hit somewhere; the sample as a whole holds those more often.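 Activity criterion: percent growth below 10, measured after cells in 96-well plates were exposed to a single compound concentration for 48 hours.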 Values without a mark were called inactive. Active and inactive are the calls of the source.
# How the values were obtained:
# Assay in all cases: NCI-60 one-dose screen, 48 h (100 = growth as untreated, 0 = no growth, -100 = all killed)
# Details in all cases: 10 µM unless noted
# [1] = system: SK-MEL-2 melanoma
# [2] = system: EKVX NSCLC
# [3] = system: SN12C renal
# [4] = system: UO-31 renal
# [5] = system: TK-10 renal
# [6] = system: ACHN renal
# [7] = system: CAKI-1 renal
# [8] = system: A498 renal
# [9] = system: CCRF-CEM leukemia
# [10] = system: MOLT-4 leukemia
SMILES,growth [1],growth [2],growth [3],growth [4],growth [5],growth [6],growth [7],growth [8],growth [9],growth [10]
O=C1/C(=C/c2ccccc2)CN(C(=O)c2cccnc2)C/C1=C\c1ccccc1,89.6%,30.2%,6.72% (active),-54.5% (active),20.7%,-15.7% (active),5.87% (active),65.3%,-15% (active),0.998% (active)
COc1ccc2cc(-c3ccc(-c4ccc(C(=N)N)s4)s3)ccc2c1,95.3%,0.97% (active),-55.2% (active),36.6%,89.6%,27%,88.8%,73.6%,-14% (active),1.6% (active)
CC(CN)[C@@H]1CC[C@]2(CO)CC[C@]3(C)[C@H](CC[C@@H]4[C@@]5(C)CCC(N)C(C)(C)[C@@H]5CC[C@]43C)[C@@H]12 (stereo not given in full),81.6%,-44.7% (active),25.5%,0.963% (active),57.7%,17.7%,33.7%,92.2%,-32.1% (active),-35.1% (active)
O=C1NC(=C(Cl)Cl)/C(=N/S(=O)(=O)NCCc2c[nH]c3ccccc23)N1,46.2%,101%,35.2%,71.6%,109%,88.4%,83.7%,71.5%,7.47% (active),18%
O=c1[nH]cnc2c1C(c1ccc(Br)cc1)c1sc3c(F)cccc3c1O2 (stereo not given),110%,90.9%,98.3%,76%,107%,95.1%,82.1%,104%,-50.7% (active),37%
O=C1C(Cl)=C(NCCN2CCOCC2)C(=O)c2ncccc21,-23.8% (active),-78.9% (active),-69.2% (active),-75.7% (active),28.3%,-42.5% (active),88.5%,74.2%,5.23% (active),8.73% (active)
CCC/C(=N\NC(N)=O)C(OC)OC,104%,111%,107%,89.3%,85.3%,105%,114%,91.1%,106%,121%
CN(Cc1cnc2nc(N)nc(N)c2n1)c1c(Cl)cc(C(=O)NC(CCC(=O)O)C(=O)O)cc1Cl (stereo not given),59.8%,42.4%,26.3%,11.5%,36%,29%,-20% (active),47.7%,34.8%,25.8%
CCN1C(=O)N(CC)C2C1NN=c1s/c(=C\c3ccccc3Br)c(=O)n12 (stereo not given),51.1%,47.7%,24.8%,36.2%,70.9%,26.1%,24.7%,-1.67% (active),14.5%,15.2%
N=c1c2c(=N)n3c(nc2nc2n1-c1ccccc1Sc1ccccc1-2)sc1cc(Cl)ccc13,-2.45% (active),13.8%,25%,7.88% (active),33.6%,18.2%,8.56% (active),0.653% (active),37.7%,48.4%
O=c1oc2c(cnc3ccccc32)cc1-c1cccs1,108%,103%,98.4%,88.3%,106%,102%,88.9%,107%,103%,102%
CCN1CCN(CC(=O)Nc2nc3ccc(NCc4ccc(Br)cc4)cc3s2)CC1,55.4%,68.2%,63.8%,59.5%,87%,74.6%,35.5%,88.8%,34.2%,31.7%
COc1cc(C(=O)c2c(-c3ccccc3)oc3c(OC)cccc23)cc(OC)c1O,62%,44.9%,27.1%,46.2%,64.6%,28.1%,33.1%,-26.1% (active),13.8%,18.7%
COc1cc(C(=O)/C=C/c2ccc(N3CCN(C)CC3)cc2)cc(OC)c1OC,107%,88.6%,98.5%,73.2%,110%,97.6%,90.9%,108%,105%,98%
